The values that follow come from PubChem BioAssay (NCI).

Some test systems named below: NCI-H23 lung; NCI-H226 lung; NCI-H322M lung; HOP-62 NSCLC; NCI-H460 lung; HOP-92 NSCLC; NCI-H522 lung; 786-0 renal; COLO 205 colon; DU-145 prostate; K-562 leukemia; MALME-3M melanoma; MDA-MB-231 breast; RXF 393 renal; SF-268 CNS; SF-295 CNS; SF-539 CNS; UACC-257 melanoma; M14 melanoma; A549/ATCC NSCLC.
Common to all, as to assay: NCI-60 one-dose screen, 48 h (100 = growth as untreated, 0 = no growth, -100 = all killed)
Common to all, as to conditions: 10 µM unless noted

“And” between values parts separate entries of the source, which are not always exact repeats. Identical values can stand only once. The panel holds about 83,000 compounds, 20% with a hit somewhere; the sample as a whole holds those more often.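 Percent growth is the endpoint: 0 to 100 indicates growth inhibition (40 means 60% inhibition), 0 means no net growth, and negative values indicate cell death.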 Unmarked numbers belong to inactive results. The source made the active and inactive calls. How the source made its calls: active means growth percent below 10; inactive means the rest.

On to `O=C1CCc2c(sc3[nH]c(=S)n(Cc4ccc(Cl)cc4)c(=O)c23)C1`, for which the growth with NCI-H23 lung is -12.9% (active); with NCI-H226 lung, -8.6% (active); in the experiment on NCI-H322M lung it was 11.4%; with HOP-62 NSCLC, -11.5% (active); with NCI-H460 lung, 5.05% (active); in the experiment with HOP-92 NSCLC it was -44.2% (active). Besides, the growth is -18.6% (active) in the experiment on NCI-H522 lung; 21% in the experiment with 786-0 renal; -67.5% (active) with COLO 205 colon; 23.7% with DU-145 prostate; 11% in the experiment on K-562 leukemia; 1.17% (active) in the experiment with MALME-3M melanoma. Moreover, the growth with MDA-MB-231 breast was -24.7% (active); in the experiment with RXF 393 renal, 5.18% (active); in the experiment with SF-268 CNS it was 18.7%; in the experiment on SF-295 CNS, -6.67% (active); in the experiment on SF-539 CNS it was -57.4% (active); with UACC-257 melanoma, -14.9% (active). Further, in the experiment with M14 melanoma, the growth was 12.4%.

For `COc1ccc(/C=C2/C(=O)N=C3N2NC(c2ccccc2)=CN3c2ccccc2)cc1`, the growth in the experiment on NCI-H23 lung was 86.4%; with NCI-H226 lung, 93.2%; in the experiment with NCI-H322M lung, 103%; in the experiment on HOP-62 NSCLC, 105%; with NCI-H460 lung, 106%; in the experiment with HOP-92 NSCLC, 102%. Further, the growth was 101% with NCI-H522 lung; 98.6% with 786-0 renal; 121% in the experiment with COLO 205 colon; 114% in the experiment with DU-145 prostate; 108% in the experiment on K-562 leukemia; 102% with MALME-3M melanoma. The growth in the experiment with MDA-MB-231 breast was 107%; in the experiment on RXF 393 renal, 89.7%; with SF-268 CNS, 98.5%; with SF-295 CNS, 103%; with SF-539 CNS, 94.8%; in the experiment on UACC-257 melanoma it was 108%. In the experiment on M14 melanoma, the growth is 98.3%.

As to `COc1cc(/C=C2\CCC/C(=C\c3cc(CN4CCCC4)c(O)c(OC)c3)C2=O)cc(CN2CCCC2)c1O`, the growth is 38.4% with NCI-H23 lung; 75.1% in the experiment on NCI-H226 lung; 44.3% in the experiment with NCI-H322M lung; 102% with HOP-62 NSCLC; 6.28% (active) in the experiment with NCI-H460 lung; 10.5% in the experiment on HOP-92 NSCLC. The growth with NCI-H522 lung is 46.1%; in the experiment on 786-0 renal it was -4.39% (active); in the experiment on DU-145 prostate, 2.36% (active); in the experiment with K-562 leukemia it was 11.1%; in the experiment with MALME-3M melanoma, 81.6%; in the experiment on MDA-MB-231 breast, 12.5%. Besides, the growth is 10.6% in the experiment with RXF 393 renal; 35.3% in the experiment on SF-268 CNS; 62.5% in the experiment with SF-295 CNS; 23% in the experiment on SF-539 CNS; 86.6% with UACC-257 melanoma.

As to `CCCCC#Cc1c(/C=C(\CCCC)SCC)n(C)c(=O)[nH]c1=O`, the growth in the experiment on NCI-H23 lung was 94.1%; in the experiment with NCI-H226 lung it was 93.2%; in the experiment on NCI-H322M lung, 97.7%; in the experiment with HOP-62 NSCLC, 94.8%; in the experiment on NCI-H460 lung, 93.8%; in the experiment on HOP-92 NSCLC it was 82.8%. For the same molecule, the growth is 79.7% with NCI-H522 lung; 98.5% in the experiment with 786-0 renal; 108% with COLO 205 colon; 110% in the experiment on DU-145 prostate; 72.2% in the experiment on K-562 leukemia; 112% in the experiment with MALME-3M melanoma. Further, the growth in the experiment on MDA-MB-231 breast is 102%; in the experiment on RXF 393 renal, -12.1% (active); in the experiment on SF-268 CNS, 93.7%; with SF-295 CNS, 114%; with SF-539 CNS, 98.4%; in the experiment with UACC-257 melanoma, 98.9%. For the same molecule, in the experiment with M14 melanoma, the growth is 105%.

On to `CCCCCCCCCCCCCCCC(=O)O[C@@H]1[C@@H](O)[C@@H](O)C([C@H](NC(=O)[C@@H]2C[C@@H](CCC)CN2C)[C@H](C)Cl)O[C@@H]1SC` (stereo partly specified), for which the growth was 102% in the experiment on NCI-H23 lung; 91.2% in the experiment with NCI-H226 lung; 97.8% in the experiment with NCI-H322M lung; 101% in the experiment with HOP-62 NSCLC; 110% in the experiment with NCI-H460 lung; 118% in the experiment with HOP-92 NSCLC. Also, the growth in the experiment with NCI-H522 lung is 130%; in the experiment on 786-0 renal, 91.8%; in the experiment with COLO 205 colon it was 103%; in the experiment on DU-145 prostate, 114%; with K-562 leukemia, 100%; in the experiment with MALME-3M melanoma, 87.1%. In addition, the growth with MDA-MB-231 breast is 110%; in the experiment on RXF 393 renal, 106%; with SF-268 CNS, 105%; in the experiment on SF-295 CNS, 104%; in the experiment with SF-539 CNS, 92%; in the experiment with UACC-257 melanoma it was 105%. Besides, the growth in the experiment on M14 melanoma is 98.9%.

Take `COc1cc(NC2CCCCC2O)c2nc(-c3ccc(Cl)cc3)ccc2c1` (stereo unspecified): the growth with NCI-H23 lung was 84.2% and 98.5%; with NCI-H226 lung, 90%; in the experiment on NCI-H322M lung it was 88.8% and 88.2%; with HOP-62 NSCLC it was 109% and 108%; in the experiment on NCI-H460 lung, 41.2% and 57.9%; with NCI-H522 lung, 65.7% and 89.5%. In addition, the growth was 69% and 73.5% with A549/ATCC NSCLC; 42.4% and 77.6% with 786-0 renal; 93.2% and 110% with COLO 205 colon; 95.3% and 95% in the experiment on DU-145 prostate; 44.8% in the experiment with K-562 leukemia; 72.5% and 124% in the experiment with MALME-3M melanoma. Further, the growth in the experiment with MDA-MB-231 breast is 44.6% and 78.1%; in the experiment with RXF 393 renal it was 39.3% and 67.9%; with SF-268 CNS it was 77.5% and 84%; in the experiment on SF-295 CNS, 51.5% and 54.3%; in the experiment on SF-539 CNS, 105% and 93.9%; in the experiment on UACC-257 melanoma it was 101% and 105%. The growth with M14 melanoma was 45.8% and 79.9%.

On to `O=C1Nc2ccccc2/C1=C/c1cccn1CCCCCn1c2ccccc2c(=O)c2ccccc21`, for which the growth in the experiment with NCI-H23 lung is 69.6%; in the experiment with NCI-H226 lung, 70%; in the experiment on NCI-H322M lung, 98.8%; with HOP-62 NSCLC, 58.3%; in the experiment on NCI-H460 lung it was 95.9%; in the experiment on HOP-92 NSCLC it was 65.5%. Also, the growth with NCI-H522 lung was 66.3%; with 786-0 renal, 105%; in the experiment on COLO 205 colon, 56.2%; in the experiment with DU-145 prostate it was 97.9%; in the experiment with K-562 leukemia it was 52.1%; in the experiment on MALME-3M melanoma, 84.5%. Moreover, the growth was 69.3% with MDA-MB-231 breast; 89.2% with RXF 393 renal; 83.3% in the experiment on SF-268 CNS; 93.1% in the experiment on SF-295 CNS; 94.2% in the experiment with SF-539 CNS; 106% in the experiment on UACC-257 melanoma. Besides, the growth in the experiment on M14 melanoma was 73.3%.
